# An excerpt weighted towards active compounds, which were near 19% of everything screened.
# IL1B secr inh = blocks inflammasome-driven IL-1 beta release | THP-1 LPS/ATP IL-1B secretion, AlphaLISA, 16 h; hits give low values | activity change, % at 57.5 µM | 360,000 tested, 4.7% active; in the data active means activity change below about -50%; inconclusive means mostly about -30% to -49%
#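 THP-1 cells pretreated 1 hr with compounds (up to 57.5 uM final), then stimulated with LPS (250 ng/mL final) plus ATP (1.25 mM final); secreted IL-1B measured by AlphaLISA after 16 hr, decreased signal indicating inhibition.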
# HT1080 IDH1KD tx = toxicity to HT-1080 IDH1 knockdown cells (counter line); AID 686971; HT-1080 IDH1 knockdown viability, ATP luminescence, 48 h; Potency, µM (highest dose often 46.1 µM), inactives show top-dose activity, negative = toxicity, actives largely listed as cytotoxic; 360,000 tested, 2% active;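 further: potency means the concentration at half of the fitted maximal effect; 0% = DMSO wells and -100% = cell-free medium wells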
#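 IDH1KD HT-1080 cells, 750/well, RPMI + 5% FBS; compound pinned after 2 h settling; 48 h, 37 °C; CellTiter-Glo luminescence; % activity normalised to DMSO and no-cell wells; curves fitted, classed by r2 and efficacy.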
# ELG1 repair inh = inhibitors of ELG1-dependent DNA repair in HEK293T cells; HEK293T ELG1-luciferase reporter, luminescence, 16 h; DNA damage induced by 5-fluorouridine; Potency, µM (series often up to 46.1 µM), for inactives: at the highest dose activity change, negative = inhibition, usual class: inhibitors; 330,000 tested, 2.3% active; AID 504467; further: potency means the concentration at half of the fitted maximal effect; nearly all actives have a fitted effect of over 55% in size
#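 5-Fluorouridine DNA damage + compound/DMSO, 2,000 cells/well, 16 h, 37 °C/5% CO2. ONE-Glo, 30 min RT, luminescence. Readout = decrease in reporter signal.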
# DT40 TDP1 no CPT = qHTS for Inhibitors of human tyrosyl-DNA phosphodiesterase 1 (TDP1): qHTS in cells in absence of CPT; DT40 Tdp1-/- hTDP1 cells, no CPT, ATP luminescence, 48 h; Potency, µM (doses to about 46.2 µM), for the others: at the highest dose activity change, negative = growth inhibition, most hits filed as inhibitors; 420,000 tested, 15% active; AID 686978, 2013; further: potency means the concentration at half of the fitted maximal effect; nearly all actives have a fitted effect of over 55% in size
#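 Stably hTDP1-transfected Tdp1-null chicken DT40 cells were treated with library compounds minus camptothecin and grown for at least 48 hr at 37 °C, after which cellular ATP was quantified by luminescence.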
# TDP1 cell CPT = DT40-hTDP1 cell growth loss with CPT; Potency, µM (doses to about 46.2 µM), without a hit: top-dose activity change, negative = growth inhibition, actives largely listed as inhibitors; 420,000 tested, 12% active; chicken DT40 Tdp1-/-;hTDP1 cells + 20 nM CPT, ATP luminescence, 48 h; further: potency means the concentration at half of the fitted maximal effect; nearly all actives have a fitted effect of over 55% in size
#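 Chicken DT40 Tdp1-/- cells stably complemented with human TDP1 were seeded at 400 cells/well in medium containing 20 nM camptothecin, exposed to pin-transferred compounds, and grown at 37 °C for at least 48 hr. Viability was read as ATP luminescence.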
# HT1080-NT tox = kills 2HG-producing HT-1080-NT fibrosarcoma cells; HT-1080-NT fibrosarcoma viability, CellTiter-Glo ATP luminescence, 48 h; Potency, µM (series often up to 46.1 µM), for inactives: at the top dose activity, negative = less viability, hits mostly cytotoxic; 360,000 tested, 1.6% active; AID 686970;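 further: NT is the 2HG producing partner of a matched IDH1 knockdown line; potency means the concentration at half of the fitted maximal effect; 0% = DMSO-treated cells and -100% = media-only wells without cells; nearly all actives have a fitted effect of over 55% in size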
#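 HT-1080-NT; 750 cells/well; 5% FBS RPMI; 48 h compound, 37 degrees C; CellTiter-Glo luminescence; curve fitting and curve-class assignment.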
# * marks the source's active call; other numbers are inactive results; ? = inconclusive; . = no result given; [ ] = another dose, or the depositor's remark. Unless noted, the call rests on the fitted dose curve; in most records, active means well fitted curve in the direction sought with a large enough effect; inconclusive means small, poorly fitted or top-dose-only effect, or another doubt; inactive means no such curve, though single readings can be large; an effect the other way counts as inactive or inconclusive. Unless noted, on the % scale 0 is the no-effect control and ±100 the full control effect.
SMILES,IL1B secr inh,HT1080 IDH1KD tx,ELG1 repair inh,DT40 TDP1 no CPT,TDP1 cell CPT,HT1080-NT tox
CC(C)=CCc1c(-c2ccc(O)cc2O)oc2c3c(cc(O)c2c1=O)OC(C)(C)C=C3,-4,-28%,.,?,21µM*,?
O=C(Cn1c(-c2cccs2)cc2ccccc21)NCCCN1CCN(c2ccccc2F)CC1,.,.,.,16µM*,23µM*,.
O=C(COc1ccc(Cl)cc1)c1ccc(O)cc1O,-67*,-15%,?,?,5%,-14%
Cc1cc(C)c2c(=O)n(CC(=O)NC3CCCC3)sc2n1,-2,16%,0%,4.1µM*,2.9µM*,17%
COC(=O)[C@@]1(Cc2ccc(F)cc2)[C@H]2c3cc(C(=O)N4CCCC4)n(Cc4ccc(Cl)c(C(F)(F)F)c4)c3C[C@H]2CN1C(=O)c1ccccc1,-5,?,.,21µM*,21µM*,?
COc1ccc(Cn2c(C(=O)O)c(CNCc3ccccc3F)c3ccc(OC)cc32)cc1,.,.,.,16µM*,?,.
CCCCOc1ccc(C(=O)NNC(=O)C2C3CCC(C3)C2C(=O)O)cc1 (stereo not drawn),-20,-16%,?,-28%,?,0%
CN1CCN(C(=O)C2=C[C@@H](c3ccc4c(c3)OCO4)C[C@@H](OCc3ccc(CO)cc3)O2)CC1,-3,7%,11%,-19%,5%,14%
C[C@H]1CN([C@@H](C)CO)C(=O)Cc2cc(NC(=O)C3CC3)ccc2O[C@H]1CN(C)Cc1ccc(Oc2ccccc2)cc1,-72*,-22%,?,?,?,?
NCCCC[C@H]1CN=C(N)N1CCC12CC3CC(CC(C3)C1)C2,-55*,3%,8%,?,?,6%
Cc1ccc(SCC(=O)Nc2ccc3oc(-c4cccc(Cl)c4)nc3c2)cc1,.,.,.,21µM*,?,.
CCc1ccc(NC(=O)c2ccc(CN3C(=O)C(C)=C(c4ccc(C)cc4)S3(=O)=O)cc2)cc1,.,.,.,10µM*,?,.
CCc1nc(N)nc(N)c1-c1ccc(NCCN)c([N+](=O)[O-])c1,5,.,.,2.6µM*,8.2µM*,.
C=CCN1C(=O)C(CC(=O)NCC)SC1=Nc1ccccc1OC (stereo not drawn),12,6%,?,2%,1%,3%
O=C(/C=C/c1ccccc1)NCCc1ccccc1,12,16%,?,12µM*,9.2µM*,1%
COc1ccc(NC(=O)Cn2c(=O)n(CCCC(=O)NCCc3ccc(C)cc3)c(=O)c3ccccc32)cc1Cl,.,.,.,-17%,-13%,.
Cc1ccc(S(=O)(=O)c2ccc(Oc3cccc(C)c3)cc2)cc1,-26,-14%,2%,21µM*,?,-10%
O=C(c1cc(-c2cccc3ccccc23)nc2ccccc12)N1CCN(CCO)CC1,-21,-5%,4.6µM*,?,?,-1%
CCN1C/C(=C/c2ccc(OC)c(O)c2)C(=O)/C(=C/c2ccc(OC)c(O)c2)C1,-72*,?,?,12µM*,13µM*,?
O=[N+]([O-])c1nn(-c2ccc3c(c2)OCCO3)n(O)c1=NC1CCCCCC1,-9,?,?,-26%,?,-1%
COc1ccc(N=C2SC(CC(=O)Nc3ccccc3F)C(=O)N2Cc2ccco2)cc1 (stereo not drawn),0,-3%,23µM*,?,-28%,-3%
Cc1nc(N2CCN(c3ccccn3)CC2)c2c(C)c(C(=O)Nc3ccccc3F)sc2n1,-9,11%,9.2µM*,16µM*,?,6%
CC(C)(C)c1csc(NC(=O)c2cccs2)n1,?,-24%,?,-28%,-14%,-21%
Cc1ccc(CN2CCc3nc(Nc4ccc5c(c4)OCCO5)ncc3C2)cc1,.,.,.,21µM*,?,.
COc1ccc(-c2nnc(C3CCN(S(=O)(=O)c4ccccc4)CC3)o2)cc1,-7,-6%,-12%,?,?,-11%
SMILES,IL1B secr inh,HT1080 IDH1KD tx,ELG1 repair inh,DT40 TDP1 no CPT,TDP1 cell CPT,HT1080-NT tox
Cn1nccc1C(=O)Nc1ccn(C23CC4CC(CC(C4)C2)C3)n1,-12,-17%,13%,15µM*,21µM*,-5%
Cc1ccc(/C=N/NC(=O)c2cc(-c3ccncc3)nc3ccccc23)o1,59,1.8µM*,10%,2.6µM*,2.9µM*,?
Cc1ccc2nc(-c3ccc(C#N)cc3)c(Cc3ccccn3)n2c1,-20,?,.,?,?,-26%
CCc1ccc([C@@H]2CC=C(C(=O)O)[C@H](c3cccc(Cl)c3)N2S(=O)(=O)c2ccc(C)cc2)cc1,26,-1%,?,-25%,-21%,-2%
CC(C)n1nc(C(=O)NNC(=O)c2ccc(OC(F)F)cc2)c2ccccc2c1=O,-4,-4%,-27%,?,-24%,0%
COc1ccc(Nc2ncnc3c2cnn3-c2ccccc2)cc1OC,-17,-20%,?,-11%,?,-22%
COC(=O)c1nc2n(n1)C(c1cccc(Cl)c1)C(C(=O)Nc1ccccc1OC)=C(C)N2 (stereo not drawn),.,.,.,5%,13%,.
COc1ccccc1CNC(=O)CN1C(=O)NC2(CCCC2)C1=O,0,-2%,2%,17%,24%,0%
Cc1cccc(-c2nc3ccccc3n3c(-c4ccccc4)c4c(=O)n(C)c(=O)n(C)c4c23)c1,.,.,.,2%,-6%,.
COc1ccc(/C=N/NC(=O)c2cccnc2)cc1CN1CCN(c2ccc(F)cc2)CC1,-9,-4%,?,-3%,-1%,-3%
COc1ccc(C=NNC(=O)c2cc(C)oc2C)cc1O,8,?,?,16µM*,?,?
Cc1ccc(S(=O)(=O)NNC(=O)C2Cc3c(ccc4ccccc34)O2)cc1 (stereo not drawn),49,-23%,-6%,23µM*,?,?
Cc1cc(C)cc(C(=O)N2CCC3(CC2)NCCc2[nH]cnc23)c1,0,0%,?,-4%,1%,-3%
Cc1ccc(NC2=CC(=O)C(=O)c3ccccc32)c(C)c1,-8,1%,21µM*,18µM*,4.6µM*,6%
